Data reported in publication PMC4552634, “A New Set of Chemical Starting Points with Plasmodium falciparum Transmission-Blocking Potential for Antimalarial Drug Discovery” (PLoS ONE, 2015).
The whole screen tested about 13,000 compounds, of which about 3,200 (25%) showed an effect of 50% or more. This is one part of the list.

Test system: P. falciparum stage V gametocytes
Set-up: BacTiter-Glo ATP luminescence viability of purified stage V gametocytes in 384-well plates, per cent inhibition versus DMSO
Details: 48 h, 5 µM; inhibitor

Row | SMILES | % Inhibition
1 | O=C(NC1CCN(CCCOc2ccnc3cc(Cl)ccc23)C1)c1ccc(Br)cc1 (stereo not drawn) [TCMDC-136147] | -6.07%
2 | FC(F)(F)COc1ccc2ccccc2c1CCNCCCCNCCc1c(OCC(F)(F)F)ccc2ccccc12 [TCMDC-137317] | 103.9%
3 | O=C(NC1CCC(N2CCCC(OCc3ccccc3)C2)CC1)c1cc2ccccc2[nH]1 (stereo not drawn) [TCMDC-132892] | 14.17%
4 | CN(C)CCOc1ccc2c(c1)CN(C)CC2c1ccccc1 (stereo not drawn) [TCMDC-131410] | 7.627%
5 | COc1ccc2nc(N3CCN(C(=O)OC(C)(C)C)CC3)nc(NCCCc3ccccc3)c2c1 [TCMDC-138361] | 104.5%
6 | CN1CCN(c2cccc(-c3nnc(-c4ccc(OCC(=O)NCc5ccc(C(F)(F)F)cc5)c([N+](=O)[O-])c4)o3)c2)CC1 [TCMDC-134942] | 2.294%
7 | CCc1cccc(C)c1-n1nc(-c2cc(C(C)(C)C)oc2C)cc1N [TCMDC-134028] | 9.67%
8 | Cc1cc2c3c(N)nc(N)nc3ccc2n1C [TCMDC-137957] | 115.7%
9 | CCOC(=O)N/N=C/[C@H](CCc1ccccc1)NC(=O)[C@H](CC(C)C)NC(=O)c1cc2cccc(OC)c2o1 [TCMDC-135928] | 10.67%
10 | COc1cc2nc(N3CC(C)N(C(=O)Cc4ccc(-c5ccccc5)cc4)C(C)C3)nc(N)c2cc1OC (stereo not drawn) [TCMDC-138153] | 71.85%
11 | Cc1ccc(-c2cnc(N)c3cc(-c4ccnc(N)n4)ccc23)cc1 [TCMDC-134544] | 25.6%
12 | Cc1cc(-c2nc3ccc(CN4CCN(C)CC4)cc3[nH]2)nn1Cc1cc(Cl)ccc1OCc1ccccc1 [TCMDC-136883] | 19.79%
13 | Cc1nc2ccc(/C=C/C(=O)NC3CCC(CCN4CCc5ccc(C#N)cc5CC4)CC3)cc2[nH]1 (stereo not drawn) [TCMDC-139675] | -3.608%
14 | Cc1cccc2[nH]c(-c3cccc(-c4ccc(NC(=O)Nc5ccc(F)c(F)c5F)cc4)c3)nc12 [TCMDC-133225] | -8.037%
15 | COc1ccc2nccc(N3CCC(NCCNCc4cc5c(cn4)OCCO5)C3)c2n1 (stereo not drawn) [TCMDC-134650] | 71.62%
16 | FC(F)(F)c1ccc2[nH]c(-c3ccc(-c4ccc(CNCC5CCCO5)cc4)cc3)nc2c1.O=C(O)C(F)(F)F (stereo not drawn) [TCMDC-133096] | -14.34%
17 | CCN(CC)CCN(CCCc1ccc(-c2ccc(C(F)(F)F)cc2)cc1)C(=O)Cn1c(CCc2cccc(F)c2F)nc(=O)c2c1CCC2 [TCMDC-140984] | 42.45%
18 | O=c1cc(NCCCNCc2cc(C(F)(F)F)ccc2Cl)[nH]c2ccccc12 [TCMDC-139422] | 4.715%
19 | COc1cccc(CNC(=O)c2ccnc(-c3ccc(CNCCOc4ccccc4)cc3)c2)c1 [TCMDC-134501] | 1.442%
20 | O=C(/C=C/c1ccc(Cl)c(Cl)c1)NC1CCC(CN2CCC(Cc3cc4ccccc4[nH]3)CC2)CC1 (stereo not drawn) [TCMDC-140232] | -17.26%
21 | CN1CCN(c2ccc(-c3nc4c(C(N)=O)c(OCc5cc(Cl)cc(Cl)c5)ccc4[nH]3)cc2)CC1 [TCMDC-133563] | 101.6%

Row | SMILES | % Inhibition
22 | CC(=O)c1c[nH]c(C(=O)Nc2ccc(-c3cn4ccccc4n3)cc2)c1 [TCMDC-124599] | 36.18%
23 | O=C(NCc1ccccc1)C1Cc2c([nH]c3ccc(Br)cc23)C2(CCN(Cc3ccccc3)CC2)N1 (stereo not drawn) [TCMDC-141183] | 77.73%
24 | CC(=O)Nc1ccc(C(=O)Nc2cccc(-c3ccc(-c4nc5c(C)cccc5[nH]4)cc3)c2)cn1 [TCMDC-136823] | 57.24%
25 | COc1ccc(-c2ccc(NC(=O)c3cccc(C#N)c3)cc2)cc1CN1CCCN(C)CC1 [TCMDC-132531] | 38.42%
26 | CC(Cc1ccc(OCc2ccccc2)cc1)Nc1nc2ccccc2c(=O)[nH]1 (stereo not drawn) [TCMDC-131532] | -11.7%
27 | Fc1ccc(Nc2ccnc3cc(I)ccc23)c(Cl)c1 [TCMDC-138387] | 14.07%
28 | CN(C)CCNC(=O)c1ccc(-c2cnc3ccc(NCc4ccc(Cl)c(Cl)c4)nn23)cc1 [TCMDC-136678] | 106.7%
29 | COc1cc(CNC(=S)NN=C(C)c2ccccn2)cc(OC)c1OC [TCMDC-137900] | 55.54%
30 | O=C(O)C(F)(F)F.OCCN1CCN(Cc2cccc(-c3ccc(-c4nc5cc(C(F)(F)F)ccc5[nH]4)s3)c2)CC1 [TCMDC-133028] | 0.1652%
31 | CCNc1cc(C(=O)N[C@@H](Cc2ccccc2)[C@H](O)CNC2(CCC(C)C)CC2)cc(N2CCCCS2(=O)=O)c1 [TCMDC-135245] | 4.245%
32 | O=[N+]([O-])c1ccc(-c2ccc(C=NNc3nc(Nc4ccccc4)nc(Nc4ccccc4)n3)o2)cc1 [TCMDC-124230] | -25.78%
33 | CCC(=O)NC(c1ccco1)c1cc(Cl)c2cccnc2c1O (stereo not drawn) [TCMDC-123650] | -55.25%
34 | O=C(c1ccc(Cl)cc1Cl)N1CCCC(C(F)(F)F)C1 (stereo not drawn) [TCMDC-123721] | 22.72%
35 | COc1ccc2ncc(F)c(CCN3CC[C@H](NCc4cc(C#N)c5c(c4)OCCO5)[C@H](O)C3)c2c1 [TCMDC-136207] | -10.98%
36 | Fc1cc(Cl)ccc1Nc1ccnc2cc(-c3ccc(CN4CCNCC4)o3)ccc12 [TCMDC-138394] | 83.09%
37 | NC1CCN(CCNCc2cccc(-c3ccc(-c4nc5ccc(F)cc5[nH]4)cc3)c2)C1 (stereo not drawn) [TCMDC-133857] | 75.97%
38 | O=C(Nc1ccc(-c2ccc(-c3nc4ccccc4[nH]3)s2)cc1)c1ccncc1 [TCMDC-136954] | 11.16%
39 | COc1ccc2nccc([C@@H](O)CN3CCC(NC(=O)C(=Cc4ccc(Cl)cc4Cl)c4ccc(-c5ccccc5)cc4)CC3)c2c1 [TCMDC-141109] | 17.05%
40 | CC(=O)Nc1nc(C(=O)Nc2cccc(-c3ccc(-c4nc5cccc(C)c5[nH]4)s3)c2)cs1 [TCMDC-137132] | -23.79%
41 | Cc1ccc(C(=O)Nc2cccc([N+](=O)[O-])c2)cc1S(=O)(=O)N1CC(C)CC(C)C1 (stereo not drawn) [TCMDC-123731] | 8.733%
42 | CCOC(=O)CCCOc1cc(Cc2cnc(N)nc2N)cc(OC)c1OC [TCMDC-137356] | 44.1%
